Data from PubChem BioAssay (Tox21).
“And” between values parts separate entries of the source, which are not always exact repeats. Identical values can stand only once. Inconclusive results are not listed. A structure can be active in one record and inactive in another. The source made the active and inactive calls. Unless noted, the call rests on the fitted dose curve; in most records, active means well fitted curve in the direction sought with a large enough effect in the repeat runs; inconclusive means weak or mixed curves; inactive means no such curve, though single readings can be large; an effect the other way counts as inactive or inconclusive.

What was measured:
[1] = qHTS assay to test for compound auto fluorescence at 535 nm (green) in HEK293 cells (AID 720680)
[2] = qHTS assay to test for compound auto fluorescence at 460 nm (blue) in HEK293 cell free culture (AID 720681)
Method in brief: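 Test compounds were pinned into cell-free culture medium (DMEM with 10% FBS) and fluorescence was read directly at Ex/Em 405/460 nm. Signals were expressed as fluorescence equivalents of triamterene, with DMSO vehicle as control.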

[3] = qHTS assay to test for compound auto fluorescence at 535 nm (green) in HEK293 cell free culture (AID 720682)
Method in brief: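 Green-label autofluorescence (485 nm excitation, 535 nm emission) measured on compound added to cell-free culture medium (DMEM, 10% FBS). Output is expressed relative to fluorescein.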

[4] = qHTS assay to test for compound auto fluorescence at 590 nm (red) in HEK293 cell free culture (AID 720683)
Method in brief: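 Tox21 10K library compounds were pinned into cell-free DMEM with 10% FBS and fluorescence was read at excitation 540 nm. Activity is expressed as Rose Bengal sodium equivalency.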

[5] = qHTS assay to test for compound auto fluorescence at 590 nm (red) in HepG2 cell free culture (AID 720684)
Method in brief: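 Readout: intrinsic compound fluorescence at 590 nm emission after 540 nm excitation, scaled to Rose Bengal sodium. Matrix was cell-free MEM with 10% FBS; DMSO vehicle wells served as control.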

[6] = qHTS assay to test for compound auto fluorescence at 460 nm (blue) in HepG2 cell free culture (AID 720685)
Method in brief: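 Cell-free plates of MEM plus 10% FBS received 23 nL compound or DMSO vehicle; blue-channel (405/460 nm) intensity scored against triamterene as reference fluorophore.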

[7] = qHTS assay to test for compound auto fluorescence at 535 nm (green) in HepG2 cell free culture (AID 720686)
[8] = qHTS assay to test for compound auto fluorescence at 460 nm (blue) in HepG2 cells (AID 720687)
Method in brief: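 Cells (2,000/well in MEM with 10% FBS) attached overnight at 37 C, then were exposed to compound or DMSO for 1 hr at 37 C, 5% CO2. Fluorescence read at Ex/Em 405/460 nm, expressed as triamterene-equivalent signal.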

[9] = target: Glucocorticoid receptor (Homo sapiens) (UniProt P04150); test: qHTS assay to identify small molecule agonists of the glucocorticoid receptor (GR) signaling pathway (AID 720691; active means well fitted activation curve with a large enough effect in the signal ratio in the repeat runs, not every such curve was filed as active; the % refers to the signal ratio; further: potency means the concentration at half of the fitted maximal effect); conditions: GR-bla HeLa, beta-lactamase reporter ratio, 18 h; activation: at 62.4 µM (top of the series)
Sequence of Glucocorticoid receptor (Homo sapiens) (P04150 whole entry, looked up): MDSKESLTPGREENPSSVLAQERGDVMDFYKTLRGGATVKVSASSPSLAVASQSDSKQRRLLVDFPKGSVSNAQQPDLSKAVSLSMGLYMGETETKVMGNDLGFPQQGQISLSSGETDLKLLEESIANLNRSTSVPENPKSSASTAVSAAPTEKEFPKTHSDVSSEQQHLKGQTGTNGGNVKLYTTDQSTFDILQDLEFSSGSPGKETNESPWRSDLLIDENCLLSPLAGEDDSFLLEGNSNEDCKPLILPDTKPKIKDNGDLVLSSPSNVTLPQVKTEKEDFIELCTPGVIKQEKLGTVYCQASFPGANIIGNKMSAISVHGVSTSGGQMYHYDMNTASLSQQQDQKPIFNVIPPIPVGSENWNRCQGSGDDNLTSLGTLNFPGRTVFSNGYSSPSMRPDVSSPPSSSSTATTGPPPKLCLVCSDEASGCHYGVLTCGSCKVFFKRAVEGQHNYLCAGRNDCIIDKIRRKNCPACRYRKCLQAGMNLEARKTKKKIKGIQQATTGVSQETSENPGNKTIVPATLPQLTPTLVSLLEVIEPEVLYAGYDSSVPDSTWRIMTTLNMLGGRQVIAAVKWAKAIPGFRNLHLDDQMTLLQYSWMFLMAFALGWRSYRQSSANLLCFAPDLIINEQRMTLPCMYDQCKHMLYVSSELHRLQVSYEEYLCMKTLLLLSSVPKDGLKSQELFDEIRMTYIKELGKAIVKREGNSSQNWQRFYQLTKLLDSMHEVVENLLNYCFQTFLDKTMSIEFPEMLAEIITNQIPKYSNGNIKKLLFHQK
Method in brief: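 Compounds in DMSO, alongside positive controls, were added to GR-bla HeLa reporter cells and incubated 18 h at 37 C; GRE-driven beta-lactamase was detected by fluorescence after 2 h with FRET substrate at room temperature.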

[10] = target: Glucocorticoid receptor (Homo sapiens) (UniProt P04150); test: qHTS assay to identify small molecule antagonists of the glucocorticoid receptor (GR) signaling pathway (AID 720692; active means well fitted inhibition curve with a large enough effect in the signal ratio in the repeat runs, not every such curve was filed as active; the % refers to the signal ratio)
Method in brief: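 In a 1536-well cell format, compounds were added 4 h after seeding GR-bla HeLa cells, together with dexamethasone at 5 nM final; reporter activity was measured by FRET-substrate fluorescence following 18 h at 37 C.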

[11] = qHTS assay to identify small molecule antagonists of the glucocorticoid receptor (GR) signaling pathway - cell viability counter screen (AID 720693); further: nearly all actives have a fitted effect of over 55% in size
[12] = qHTS assay for identifying genotoxic compounds that show differential cytotoxicity against isogenic chicken DT40 cell lines with known DNA damage response pathways - wild type cell line (AID 743012); further: nearly all actives have a fitted effect of over 60% in size; further: potency means the concentration at half of the fitted maximal effect
Method in brief: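 Viability of DNA repair-proficient chicken DT40 cells was assessed by CellTiter-Glo luminescence following 40 h compound exposure at 37 C/5% CO2.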

[13] = qHTS assay for identifying genotoxic compounds that show differential cytotoxicity against isogenic chicken DT40 cell lines with known DNA damage response pathways - Rev3 mutant cell line (AID 743014); further: nearly all actives have a fitted effect of over 55% in size; further: potency means the concentration at half of the fitted maximal effect
[14] = qHTS assay for identifying genotoxic compounds that show differential cytotoxicity against isogenic chicken DT40 cell lines with known DNA damage response pathways - Rad54/Ku70 mutant cell line (AID 743015); further: nearly all actives have a fitted effect of over 60% in size; further: potency means the concentration at half of the fitted maximal effect
[15] = qHTS assay to identify small molecule antagonists of the androgen receptor (AR) signaling pathway - cell viability counter screen (AID 743033; further: nearly all actives have a fitted effect of over 45% in size)
[16] = target: Androgen receptor (Homo sapiens) (UniProt P10275); test: qHTS assay to identify small molecule antagonists of the androgen receptor (AR) signaling pathway (AID 743035; active means well fitted inhibition curve with a large enough effect in the signal ratio in the repeat runs, not every such curve was filed as active; the % refers to the signal ratio)
Sequence of Androgen receptor (Homo sapiens) (P10275 whole entry, looked up): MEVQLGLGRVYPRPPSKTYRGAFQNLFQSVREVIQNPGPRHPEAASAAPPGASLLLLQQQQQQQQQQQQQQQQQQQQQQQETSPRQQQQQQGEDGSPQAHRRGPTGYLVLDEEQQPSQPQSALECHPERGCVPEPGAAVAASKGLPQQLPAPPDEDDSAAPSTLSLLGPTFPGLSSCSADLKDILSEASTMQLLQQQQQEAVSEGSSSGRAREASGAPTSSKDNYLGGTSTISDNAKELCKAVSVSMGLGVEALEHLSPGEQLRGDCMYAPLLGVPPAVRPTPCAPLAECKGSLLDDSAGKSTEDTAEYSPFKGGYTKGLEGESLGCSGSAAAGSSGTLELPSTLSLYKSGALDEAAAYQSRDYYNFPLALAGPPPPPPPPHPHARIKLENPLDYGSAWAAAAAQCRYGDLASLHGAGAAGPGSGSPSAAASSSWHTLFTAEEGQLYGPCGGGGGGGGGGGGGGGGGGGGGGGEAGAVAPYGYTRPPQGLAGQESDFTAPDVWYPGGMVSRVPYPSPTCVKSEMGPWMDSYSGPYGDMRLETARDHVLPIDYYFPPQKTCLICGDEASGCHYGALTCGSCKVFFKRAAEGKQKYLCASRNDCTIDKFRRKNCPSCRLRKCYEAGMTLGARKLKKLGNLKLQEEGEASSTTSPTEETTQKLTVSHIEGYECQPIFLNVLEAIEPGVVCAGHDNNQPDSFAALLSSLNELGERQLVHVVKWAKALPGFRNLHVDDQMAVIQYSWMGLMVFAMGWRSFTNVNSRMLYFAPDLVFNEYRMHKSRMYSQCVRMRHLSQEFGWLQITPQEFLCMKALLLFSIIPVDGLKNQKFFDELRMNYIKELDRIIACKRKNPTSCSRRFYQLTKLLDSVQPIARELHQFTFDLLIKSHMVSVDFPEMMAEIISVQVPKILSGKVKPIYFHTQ
Method in brief: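 Reporter HEK293 cells were exposed to compounds and R1881 overnight (16 h, 37C); beta-lactamase activity was then quantified by FRET fluorescence.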

[17] = target: Androgen receptor (Homo sapiens) (UniProt P10275); test: qHTS assay to identify small molecule agonists of the androgen receptor (AR) signaling pathway (AID 743036; active means well fitted activation curve with a large enough effect in the signal ratio in the repeat runs, with a control signal flat, not every such curve was filed as active; the % refers to the signal ratio)
Method in brief: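 AR-UAS-bla HEK293 cells, plated 4 h before dosing, were treated with compound for 16 h at 37C. beta-Lactamase reporter read after 2 h with LiveBLAzer B/G FRET substrate at room temperature.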

[18] = target: Androgen receptor (Homo sapiens) (UniProt P10275); test: qHTS assay to identify small molecule agonists of the androgen receptor (AR) signaling pathway using the MDA cell line (AID 743040; further: nearly all actives have a fitted effect of over 20% in size)
Method in brief: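 Agonist activity is measured as luciferase luminescence in human MDA-kb2 cells whose MMTV reporter responds to both AR and GR. Compounds in DMSO incubate 16 h at 37C, 0% CO2, and ONE-Glo is read after 30 min.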

[19] = qHTS assay to identify small molecule antagonists of the androgen receptor (AR) signaling pathway using the MDA cell line - cell viability counter screen (AID 743041; further: nearly all actives have a fitted effect of over 45% in size)
Method in brief: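 qHTS viability read-out; MDA-kb2 AR-luc; R1881-stimulated; 16 h exposure at 37C, 0% CO2; CellTiter-Fluor, 30 min; fluorescence intensity.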

[20] = target: Androgen receptor (Homo sapiens) (UniProt P10275); test: qHTS assay to identify small molecule antagonists of the androgen receptor (AR) signaling pathway using the MDA cell line (AID 743042; further: nearly all actives have a fitted effect of over 55% in size)
Method in brief: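 MDA-kb2 cells (human breast carcinoma, stably carrying an MMTV-luciferase reporter responsive to AR and GR) were plated at 3,000 cells/well and preincubated 5 hr at 37C, then given compound plus R1881 agonist for 16 h. ONE-Glo luminescence was read.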

Measured: Potency

NCCCC[C@H](NC(=O)[C@@H]1CCCN1C(=O)[C@@H]1CSSC[C@H](N)C(=O)N[C@@H](Cc2ccc(O)cc2)C(=O)N[C@@H](Cc2ccccc2)C(=O)N[C@@H](CCC(N)=O)C(=O)N[C@@H](CC(N)=O)C(=O)N1)C(=O)NCC(N)=O
inactive: all assays above

C/C(=C(/CCO)SSCC1CCCO1)N(C=O)Cc1cnc(C)nc1N (centres undefined)
active: [12] 23.7 µM and 11.9 µM | [13] 23.7 µM | [14] 26.6 µM
inactive and 21.3 µM (active): [9]
not listed: [16] | [17] | [18] | [20]
inactive: all other assays above

Nc1ccc(N)c([N+](=O)[O-])c1
inactive: [1] | [2] | [3] | [4] | [5] | [6] | [7] | [8]

CCCCCN=C(N)N/N=C/c1c[nH]c2ccc(OC)cc12
not listed: [14] | [16] | [17] | [18] | [20]
inactive: all other assays above

CCCCCCCCCCCCCCCC(=O)OC[C@H](COP(=O)([O-])OCC[N+](C)(C)C)OC(=O)CCCCCCCCCCCCCCC
inactive: all assays above

COC1=C(OC)C(=O)C(C/C=C(\C)CC/C=C(\C)CC/C=C(\C)CC/C=C(\C)CC/C=C(\C)CC/C=C(\C)CC/C=C(\C)CC/C=C(\C)CC/C=C(\C)CCC=C(C)C)=C(C)C1=O
not listed: [16] | [17] | [18] | [20]
inactive: all other assays above

NC(=O)[C@@H]1CCCN1C(=O)[C@H](Cc1cnc[nH]1)NC(=O)[C@@H]1CCC(=O)N1
not listed: [16] | [17] | [18] | [20]
inactive: all other assays above

CCOC(=O)COc1ccc2c(=O)cc(-c3ccccc3)oc2c1
active: [12] 29.8 µM | [14] 29.8 µM
not listed: [16] | [17] | [18] | [20]
inactive: all other assays above

O=P(O)(O)OP(=O)(O)OP(=O)(O)O
not listed: [15] | [17] | [19]
inactive: all other assays above

Cc1cccc(C)c1NC(=O)C1CCCCN1C (centres undefined)
not listed: [15] | [16] | [17] | [18] | [20]
inactive: all other assays above

NS(=O)(=O)c1cc(Cl)c(Cl)c(S(N)(=O)=O)c1
not listed: [15] | [16] | [17] | [18] | [20]
inactive: all other assays above

CCC[C@@H]1C[C@@H](C(=O)N[C@@H]([C@H]2O[C@H](SC)[C@H](OP(=O)(O)O)[C@@H](O)[C@H]2O)[C@H](C)Cl)N(C)C1
inactive: all assays above

CSCCC(N)C(=O)O (centres undefined)
not listed: [15] | [16] | [17] | [18] | [20]
inactive: all other assays above

O=C1c2ccccc2CN2C(=O)c3ccccc3CN12
not listed: [12] | [16] | [17] | [18] | [20]
inactive: all other assays above
